Screens from PubChem BioAssay.
DT40 TDP1 CPT – growth inhibition of DT40 Tdp1-/-;hTDP1 cells with camptothecin (screen for TDP1 inhibitors); 12% of 420,000 active; Potency, µM (series often up to 46.2 µM), without a hit: top-dose activity change, negative = growth inhibition, most hits filed as inhibitors; chicken DT40 Tdp1-/-;hTDP1 cells + 20 nM CPT, ATP luminescence, 48 h; also: potency is read from the fitted curve at half-maximal effect; nearly all actives have a fitted effect of over 55% in size
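Chicken DT40 Tdp1-/- cells complemented with human TDP1, 400 cells/well, exposed to compounds plus 20 nM camptothecin for at least 48 h at 37 C; viability read as ATP content by CellTiter-Glo luminescence.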
VP16 counter – Gal4-VP16 reporter inhibition counter-screen | Potency, µM (series often up to 53.6 µM), inactives show at the highest dose activity, negative = inhibition, most hits filed as inhibitors | AID 2546 | Drosophila S2 Gal4-VP16 UAS-luciferase, luminescence, 20 h | 3.5% of 310,000 active;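 also: Gal4-VP16 expression switched on by copper sulfate through the metallothionein promoter; potency is read from the fitted curve at half-maximal effect; nearly all actives have a fitted effect of over 50% in size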
ELG1 DNA repair – ELG1-dependent DNA repair inhibition. HEK293T ELG1-luciferase reporter, luminescence, 16 h; DNA damage induced by 5-fluorouridine. Potency, µM (titrated, usually from 46.1 µM), without a hit: at the highest dose activity change, negative = inhibition, most hits filed as inhibitors. 2.3% of 330,000 active; also: potency is read from the fitted curve at half-maximal effect; nearly all actives have a fitted effect of over 55% in size
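Cells (2,000 per well) received 5-fluorouridine plus test compound or DMSO and were incubated 16 hr at 37 °C, 5% CO2. Luciferase activity was read by luminescence 30 min after ONE-Glo addition; signal suppression marked inhibition of damage-induced ELG1 function.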
TDP1 cell noCPT – qHTS for Inhibitors of human tyrosyl-DNA phosphodiesterase 1 (TDP1): qHTS in cells in absence of CPT; DT40 Tdp1-/- hTDP1 cells, no CPT, ATP luminescence, 48 h; Potency, µM (top dose mostly 46.2 µM), inactives show top-dose activity change, negative = growth inhibition, actives largely listed as inhibitors; 15% of 420,000 active; AID 686978, 2013; also: potency is read from the fitted curve at half-maximal effect; nearly all actives have a fitted effect of over 55% in size
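DT40 Tdp1-/-;hTDP1 cells, no CPT (DMSO vehicle only), 400 cells/well; compounds pin-transferred; ≥48 hr, 37 °C; CellTiter-Glo 30 min RT dark, luminescence read.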
IL-1B inflam inh – blocks inflammasome-driven IL-1 beta release; THP-1 LPS/ATP IL-1B secretion, AlphaLISA, 16 h; stronger effect = lower value; 4.7% of 360,000 active; activity change, % at 57.5 µM; in the data active = activity change below about -50%; inconclusive = mostly about -30% to -49%
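THP-1 cells pretreated 1 hr with compounds (up to 57.5 uM final), then stimulated with LPS (250 ng/mL final) plus ATP (1.25 mM final); secreted IL-1B measured by AlphaLISA after 16 hr, decreased signal indicating inhibition.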
RORg inh – ROR gamma (mouse) transcription inhibition | Drosophila S2 Gal4-RORgamma UAS-luciferase reporter, 20 h | P51450 | 5.4% of 310,000 active | Potency, µM (highest dose often 53.6 µM), for the others: at the top dose activity change, negative = inhibition, actives largely listed as inhibitors; also: potency is read from the fitted curve at half-maximal effect; nearly all actives have a fitted effect of over 60% in size
Target sequence (P51450 whole entry, looked up, the tested form may be a part): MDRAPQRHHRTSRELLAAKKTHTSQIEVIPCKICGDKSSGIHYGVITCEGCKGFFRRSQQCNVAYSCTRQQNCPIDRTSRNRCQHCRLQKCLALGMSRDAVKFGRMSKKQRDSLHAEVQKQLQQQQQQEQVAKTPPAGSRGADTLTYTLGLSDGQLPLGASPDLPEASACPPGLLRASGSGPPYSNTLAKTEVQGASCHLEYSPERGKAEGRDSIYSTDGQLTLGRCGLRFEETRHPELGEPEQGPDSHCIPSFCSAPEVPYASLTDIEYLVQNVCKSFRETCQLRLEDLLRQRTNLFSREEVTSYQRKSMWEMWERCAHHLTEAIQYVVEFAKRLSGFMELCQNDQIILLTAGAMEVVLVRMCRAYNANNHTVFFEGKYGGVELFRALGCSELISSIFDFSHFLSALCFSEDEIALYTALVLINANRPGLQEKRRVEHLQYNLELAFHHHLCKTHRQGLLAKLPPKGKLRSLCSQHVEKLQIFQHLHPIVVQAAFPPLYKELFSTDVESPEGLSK
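Luciferase reporter read in Schneider cells carrying Gal4-RORγ (mouse) and UAS-Photinus luciferase; cells given compound 1 h before 700 uM copper sulfate induction, then incubated 20 h at ambient temperature.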
Numbers without * were called inactive; i = inactive; u = inconclusive; x = not tested or not shown; [ ] = another dose, or the depositor's remark. A selection: hits, their analogues and other compounds. The true share with any hit is near 21%. Unless noted, calls follow the shape of the dose curve; as a rule, active = well fitted curve in the direction sought with a large enough effect; inconclusive = small, poorly fitted or top-dose-only effect, or another doubt; inactive = no such curve, though single readings can be large; an effect the other way counts as inactive or inconclusive. % is scaled to controls: 0 for no effect and ±100 for the full control effect.

SMILES	DT40 TDP1 CPT	VP16 counter	ELG1 DNA repair	TDP1 cell noCPT	IL-1B inflam inh	RORg inh
COc1ccc(CC(=O)Nc2cccc3ccccc23)cc1OC	u	-29%	-19%	u	2	u
Clc1cccc2sc(N3CCN(c4ccccc4)CC3)nc12	23µM*	0%	-2%	21µM*	37	u
Cc1cc(-c2n[nH]c(=S)n2/N=C/C=C/c2ccco2)n[nH]1	22%	-1%	-8%	-8%	7	-2%
CCCC1/C(=N/O)CC(c2ccccc2)NC1c1ccccc1 (stereo unspecified)	u	u	u	4.1µM*	-98*	u
NNC(=O)c1cc(Cl)ccc1Cl	0%	-87%	-14%	9%	1	11µM*
COc1ccc(-c2c(C)c3ccc(O)c(CN4CCCC4)c3oc2=O)cc1	u	x	x	15µM*	x	x
Cc1ccc(CNC(=O)CSc2nc3c(sc4ccccc43)c(=O)n2CCCOC(C)C)cc1	-8%	x	x	u	x	x
CCOc1ccccc1NC(=O)CSc1ccc(-c2sc(C)nc2C)nn1	21µM*	-20%	u	16µM*	i	12%
CCCc1cc(=O)oc2cc(OC3CCCCC3=O)ccc12 (stereo unspecified)	4%	3%	4%	16%	u	-1%
Cc1ccccc1OCC(=O)Nc1nnc(S(=O)(=O)N2CCCCCC2)s1	-19%	x	x	-18%	x	x
CC(=O)Nc1ccc(SCC(c2ccccc2)N2CCN(C)CCC2=O)cc1 (stereo unspecified)	x	2%	x	x	x	-19%
Cc1ccc(S(=O)(=O)N2CCN(C(=O)c3ccc4c(c3)OCO4)CC2)cc1	u	-6%	-22%	-23%	-12	20%
Cc1ccc(CNC(=O)c2cncc(Br)c2)cc1	u	7%	u	u	-21	33%
COc1cc(N2N=C(c3ccccc3)CC2c2ccccc2)c(C=O)cc1C=O (stereo unspecified)	u	-4%	-9%	18µM*	8	-20%
Cc1c(C(=O)N2CCCCCC2)c(S(=O)(=O)Nc2ccc(OC(F)(F)F)cc2)c(C)n1C	23µM*	x	x	16µM*	x	x
CC12c3ccccc3C(c3ccccc31)C1C(=O)N(c3ccncc3)C(=O)C12 (stereo unspecified)	16µM*	-7%	-7%	16µM*	0	u
Cc1ccc(/C=C/c2nc3ccccc3s2)s1	-12%	10µM*	u	-25%	-1	u
Cc1ccc(C)c(CSc2nnc3[nH]c(=O)cc(-c4ccccc4)n23)c1	-3%	x	x	-3%	x	x
O=C(CSc1nnc(CCCOc2ccc(Cl)cc2Cl)o1)Nc1ccc(C(=O)O)cc1	12%	-7%	14%	14%	10	25%
CNC(=O)C1(c2ccccc2)CCCCC1	6%	x	x	14%	1	x
CC(C)CCn1c(/C=C/c2ccccc2)nc2ccccc21	16µM*	x	x	12µM*	x	x
COc1ccc(C(=O)Nc2ccccc2N2CCN(C(=O)c3ccccc3)CC2)cc1Br	u	-11%	21µM*	u	u	-14%
O=C(Nc1ccc(O)c(-c2nc3ccccc3s2)c1)c1cc(=O)c2ccccc2o1	9.2µM*	1%	-5%	8.2µM*	8	0%
COc1ccc(S(=O)(=O)NCc2ccccn2)cc1Cl	-9%	-1%	0%	-9%	-12	-39%
C=CCSC1=C(C#N)C(c2ccccc2Cl)C(C(=O)c2cccs2)C(O)(C(F)(F)F)N1 (stereo unspecified)	u	u	u	16µM*	10	u
SMILES	DT40 TDP1 CPT	VP16 counter	ELG1 DNA repair	TDP1 cell noCPT	IL-1B inflam inh	RORg inh
COc1ccc(C(CCN2CCCCC2)c2c(O)cc(OC)cc2OC)cc1 (stereo unspecified)	18µM*	-9%	8%	18µM*	-24	-15%
CCc1cc2c(cc3c(=O)n(CC(=O)NC4CCCCC4)nc(CC)n32)s1	-4%	x	x	-22%	x	x
COc1cc(NC(=O)c2cc(-c3cccc(OC)c3)n[nH]2)cc(OC)c1	15µM*	x	x	21µM*	x	x
O=C(CCS(=O)(=O)c1cccc2nonc12)Nc1c(F)cccc1F	-21%	x	x	u	x	x
CN(C)S(=O)(=O)c1ccc(N2CCCC2)c(C(=O)Nc2nc3ccc(F)cc3s2)c1	-21%	12%	u	-30%	-51*	u
Cc1ccc(-c2noc(C3CCCN(S(=O)(=O)c4ccc(S(=O)(=O)N(C)C)cc4)C3)n2)o1 (stereo unspecified)	-25%	1%	2%	u	-5	38%
CN(C1CCCCC1)S(=O)(=O)c1ccc(S(=O)(=O)N2CCN(CCC#N)CC2)cc1	-14%	-2%	2%	-13%	-9	-4%
COc1ccc(-n2c(=O)c(-c3ccc(Cl)cc3)nc3cncnc32)cc1	7%	-6%	x	-4%	x	u
Cc1ccc(Cl)cc1NC(=O)c1sc2nc(-c3ccccc3)cn2c1C	21µM*	x	x	15µM*	x	x
O=C(Nc1ccon1)c1cc(-c2ccccc2)nc2ccccc12	-23%	u	-24%	u	-12	u
COCCn1c(SCC(=O)N2CCc3ccccc32)nc2c(c1=O)SC(C)C2 (stereo unspecified)	u	-6%	1%	u	-4	4%
CCOC(=O)N1CCN(Cc2nc3cc(NC(=O)c4ccco4)ccc3n2C)CC1	-1%	-12%	20%	-1%	9	4%
COc1ccc(S(=O)(=O)N(C)C[C@H]2Oc3ccc(NS(=O)(=O)c4ccccc4)cc3CC(=O)N([C@H](C)CO)C[C@@H]2C)cc1	u	x	u	u	-2	x
O=C(COc1ccc(Cl)cc1)OCc1ccc(Cl)cc1	1%	x	x	-4%	15	x
COc1cc(/C=N/Nc2nc(N3CCCC3)nc(N3CCCC3)n2)ccc1O	-28%	8%	u	u	-9	-40%
CC1Sc2ccc(S(=O)(=O)N3CCC(C(=O)Nc4cccc(Cl)c4)CC3)cc2NC1=O (stereo unspecified)	u	u	u	18µM*	u	u
COC(=O)c1c(NC(=O)c2nc3ccccc3s2)sc2c1CCN(C(C)=O)C2	7.3µM*	-2%	u	6.5µM*	u	36%
CC(=O)N1CCc2cc(S(=O)(=O)NCc3ccc(C)cc3)ccc21	u	-9%	-6%	7.3µM*	51	u
Cc1ccnn1-c1ccc(C(=O)NCc2ccccc2CN2CCOCC2)cc1	21µM*	x	u	18µM*	-17	x
CC(=O)Nc1ccc(NC(=O)c2c(-c3ccccc3)noc2C)cc1	-8%	x	x	-26%	x	x
